Pf growth 48h – P. falciparum growth inhibition at 48 hours (one generation); 310,000 compounds, 5.9% hits; Potency, µM (top dose mostly 28.7 µM), for the others: top-dose activity change, negative = inhibition, hits mostly inhibitors; P. falciparum luciferase growth in erythrocytes, 48 h; note: % is set by controls: 0 for no effect and ±100 for the full control effect
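Luciferase-expressing P. falciparum in infected erythrocytes (2% hematocrit, 0.1% parasitemia final) in RPMI 1640/0.5% Albumax were exposed to compound for 48 hours at 37 C, 5% CO2; growth read as luminescence.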
Pf growth 96h – P. falciparum growth inhibition at 96 hours; P. falciparum luciferase reporter growth, 96 h; Potency, µM (highest dose often 28.7 µM), without a hit: at the top dose activity change, negative = inhibition, most hits filed as inhibitors; 320,000 compounds, 6.9% hits; AID 504834; note: % is set by controls: 0 for no effect and ±100 for the full control effect
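Readout is luminescence from an integrated firefly luciferase in P. falciparum. Red cells, 2% hematocrit and 0.05% parasitemia final, were cultured with compound through two parasite generations (96 hours) at 37 C, 5% CO2.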
Sm TGR block – S. mansoni TGR enzyme inhibition | Q962Y6 | purified TGR, DTNB reduction, TNB absorbance 405 nm | Potency, µM (titrated, usually from 114 µM), for the others: at the highest dose activity change, negative = inhibition, usual class: inhibitors | 360,000 compounds, 3% hits; note: % is set by controls: 0 for no effect and ±100 for the full control effect; nearly all actives have a fitted effect of over 60% in size
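Kinetic colorimetric format: TGR-catalysed, NADPH-driven DTNB reduction monitored via TNB absorbance. Enzyme dispensed at 20 nM; compound exposure 15 min at room temperature before reaction start.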
AmpC inh detg – blocks E. coli AmpC beta-lactamase in detergent assay; P00811; AmpC hydrolysis of nitrocefin, absorbance 480 nm, 0.01% Triton; Potency, µM (titrated, usually from 114 µM), without a hit: at the top dose activity change, negative = inhibition, usual class: inhibitors; 370,000 compounds, 0.041% hits; AID 485294;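 note: 0% = no-compound wells and -100% = no-enzyme wells; nearly all actives have a fitted effect of over 25% in size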
Target sequence (P00811 whole entry, looked up): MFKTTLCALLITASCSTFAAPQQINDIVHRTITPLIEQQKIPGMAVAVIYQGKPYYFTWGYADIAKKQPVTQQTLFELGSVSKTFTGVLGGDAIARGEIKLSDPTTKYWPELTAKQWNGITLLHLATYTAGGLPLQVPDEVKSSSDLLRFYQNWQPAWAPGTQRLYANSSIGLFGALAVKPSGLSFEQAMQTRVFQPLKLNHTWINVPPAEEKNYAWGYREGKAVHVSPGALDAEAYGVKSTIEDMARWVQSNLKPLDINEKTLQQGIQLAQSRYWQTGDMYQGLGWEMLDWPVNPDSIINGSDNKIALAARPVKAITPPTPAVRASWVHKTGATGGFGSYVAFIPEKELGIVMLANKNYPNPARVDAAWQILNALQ
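AmpC (5.3 nM in the dispensed reagent) in 20 mM phosphate pH 7.0 with 0.01% (detergent screen) or 0.0001% Triton X-100 was preincubated with compounds for 15 min at room temperature. Nitrocefin was then added from an 800 uM solution, and hydrolysis was followed at 480 nm.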
SARS PLP yeast – SARS-CoV PLP inhibition in yeast; 330,000 compounds, 0.19% hits; Potency, µM (highest dose often 32.9 µM), without a hit: at the top dose activity, positive = growth rescue, hits mostly activators; S. cerevisiae expressing SARS-CoV PLpro, growth rescue; calls by dose curve; note: 0% is about no effect; nearly all actives have a fitted effect of over 55% in size
AmpC inh no detg – AmpC beta-lactamase inhibition without detergent. AmpC nitrocefin hydrolysis, absorbance 480 nm, 0.0001% Triton. Potency, µM (titrated, usually from 57.1 µM), for the others: top-dose activity change, negative = inhibition, usual class: inhibitors. 330,000 compounds, 0.52% hits. AID 485341;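 note: plate controls were no compound for no effect and no enzyme for full effect; nearly all actives have a fitted effect of over 20% in size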
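AmpC (5.3 nM in the dispensed reagent) in 20 mM phosphate pH 7.0 with 0.01% (detergent screen) or 0.0001% Triton X-100 was preincubated with compounds for 15 min at room temperature. Nitrocefin was then added from an 800 uM solution, and hydrolysis was followed at 480 nm.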
Starred values were filed as active, the others as inactive; u = inconclusive; x = not tested or not shown; [ ] = dose if it differs, or a comment. In the library only some 12% were active in any assay of this set; here they are far more common. Unless noted, calls come from the whole dose curve; as a rule, active = well fitted curve in the direction sought with a large enough effect; inconclusive = small, poorly fitted or top-dose-only effect, or another doubt; inactive = no such curve, though single readings can be large; an effect the other way counts as inactive or inconclusive. Potency is the fitted concentration of half-maximal effect.

SMILES | Pf growth 48h | Pf growth 96h | Sm TGR block | AmpC inh detg | SARS PLP yeast | AmpC inh no detg
CCN1CCN(C(c2ccc(C(F)(F)F)cc2)c2ccc3cccnc3c2O)CC1 (centres undefined) | x | u | 0% | -5% | -11% | 81%
Cc1cccn2c(=O)c(C(=O)NC3CCCCC3C)c(O)nc12 (centres undefined) | 13µM* | u | 1% | 0% | -6% | -36%
Cc1ccc(S(=O)c2snnc2C)cc1 (centres undefined) | x | -15% | -34% | u | -2% | -15%
COc1cc(C2NC(=O)CCC2[N+](=O)[O-])c(OC)cc1Br (centres undefined) | 35% | 6.6µM* | -9% | 4% | 0% | -19%
COc1ccc(-c2cc(C(F)(F)F)nc(NC3CCCC3)n2)cc1OC | 15µM* | 13% | -20% | -6% | 0% | 44%
COc1cccc(CNC(=O)CCc2c(C)nc3c(c(C)nn3-c3ccc(C)c(C)c3)c2C)c1 | x | x | -1% | 0% | x | x
CCOc1ccc(CCNC(=O)C2CCN(S(=O)(=O)CC)CC2)cc1OCC | 50% | 2.6µM* | 5% | -6% | 3% | 0%
O=C(Nc1ccc(F)cc1F)c1ccc(CN2CC(=O)N3CCCCC3C2=O)cc1 (centres undefined) | x | x | 6% | 4% | x | x
CCCNC(=O)c1ccc(N2CCC3(CC2)CC(c2ccccc2)=NO3)c(NC(=O)c2ccco2)c1 | u | 1.2µM* | 2% | -13% | -6% | 22%
Cc1ccc(-c2nc(S(=O)(=O)c3ccccc3)c(N3CCN(c4ccccc4)CC3)o2)cc1 | x | x | 0% | 0% | x | x
N#Cc1ccccc1Cn1c(=O)n(CCC(=O)NCc2ccco2)c(=O)c2ccccc21 | -23% | u | -9% | -14% | u | -11%
Cc1cc(C)n(-c2nc3ccccc3c(=O)n2OCC(=O)OCc2ccccc2)n1 | 1.5µM* | u | -9% | -14% | -4% | -1%
COc1ccccc1/C=C/C=N/NC(=O)c1ccco1 | 12µM* | u | -31% | 5% | -2% | -28%
Cc1ccc(NC(=O)/C=C\C(=O)NCC(=O)O)cc1C | -12% | 30% | 1.8µM* | u | -91% | -13%
O=C(c1cnc(N2CCN(c3ccccn3)CC2)c2ccccc12)N1CCN(c2cccc(Cl)c2)CC1 | 9.3µM* | -18% | -4% | -4% | -11% | 46%
CC1=CC(=O)C(C(C)C)=CC1=NC(=O)c1ccc(C)cc1 | u | 9% | 3.2µM* | -8% | -2% | -15%
COc1ccccc1-c1nnc(SC(C(=O)c2c[nH]c3ccccc23)c2ccccc2)n1C (centres undefined) | u | u | 0% | -12% | 2% | 2%
CCCN1CCN(c2ncnc3sc(C(=O)Nc4c(C)cc(C)cc4C)c(C)c23)CC1 | x | x | -2% | 12% | x | x
Cc1[nH]c(=O)[nH]c1C(=O)CCCCC(=O)OCC(=O)Nc1ccccn1 | 35% | 1% | 4% | -3% | 0% | -10%
COc1cccc(C(=O)NC(=S)Nc2ccccc2N2CCOCC2)c1 | 15% | u | 2% | 4% | -2% | -2%
Cc1cc(NC(=O)C2CCCCC2)nc2c1c(=O)oc1ccccc12 | 15% | 6.6µM* | 0% | -13% | -1% | -21%
O=C1c2ccccc2-c2onc3c(N4CCN(CCO)CC4)cc(N4CCN(C(=O)c5ccco5)CC4)c1c23 | u | u | 3.5µM* | -11% | -4% | 185%
N#Cc1sc2nc(N3CCCCC3)c3c(c2c1N)CCCC3 | 5.2µM* | u | 0% | -2% | -24% | -24%
COc1ccc(Cn2c(CNS(=O)(=O)c3ccc4c(c3)CCCC4)nc3cccnc32)cc1 | x | x | 4% | 0% | x | x
Cc1ccc(CNC(=O)C2CCN(S(=O)(=O)c3cccs3)CC2)cc1 | 11% | -1% | -4% | -6% | 2% | -9%
SMILES | Pf growth 48h | Pf growth 96h | Sm TGR block | AmpC inh detg | SARS PLP yeast | AmpC inh no detg
CCOC(=O)c1ccc(NC(=O)c2ccccc2[N+](=O)[O-])cc1 | 46% | 9% | -4% | 3% | -21% | -25%
COc1cc(OC)cc(-c2nnc(SCC(=O)N(Cc3ccccc3)C(C)(C)C)o2)c1 | u | 333% | 0% | u | -1% | 32%
Cc1ccc(C)c2[nH]c(=O)c(CN(CC3CCCO3)C(=O)NC3CCCCC3)cc12 (centres undefined) | -25% | 63% | 8% | 3% | 0% | -1%
CC(=O)c1cccc(NC(=O)N2CCC(NC(=O)C3CCCCC3)CC2)c1 | -12% | u | 0% | -7% | -1% | -1%
COc1cc(OC)c(OC)cc1CNCCCSc1nnnn1C | x | x | -13% | 17% | x | x
Fc1ccccc1Nc1nc2ccccc2o1 | 369% | 156% | 11% | -20% | -5% | -24%
Cc1cc(N2CCN(C)CC2)ccc1NC(=O)c1c2c(nc3ccccc13)CCN(Cc1ccccc1)C2 | u | u | -7% | -6% | 0% | 18%
CC(C)CCNc1ncnc2c1nnn2Cc1ccccc1 | -3% | 10µM* | -23% | -12% | -1% | -22%
Nc1ccc(N2CCCCCC2)cc1 | 0.41µM* | u | u | -7% | -6% | -15%
COc1ccc(C(CNC(=O)c2ccc(-c3cccc(C(F)(F)F)c3)o2)N2CCOCC2)cc1 (centres undefined) | 6.6µM* | 1.5µM* | u | -4% | 2% | 239%
OCC1(Cc2ccccc2)CCN(Cc2ccc(-c3ccco3)cc2)CC1 | u | 35% | 32µM* | 5% | 0% | 93%
COc1cc(C2=NOC(C(=O)Nc3ccc4c(c3)OCO4)C2)cc(OC)c1OC (centres undefined) | 2.9µM* | 13% | -10% | -3% | -2% | -16%
O=C(Cc1cccs1)N/N=C/c1ccco1 | 13% | 35% | -22% | u | 18% | -47%
Cc1cccc(-n2c(Cc3ccccc3)nnc2SCC(=O)N2CCOCC2)c1 | x | 4.1µM* | 3%[11.4 µM] | -5% | 4% | 87%
CS(=O)(=O)N1N=C(c2cccs2)CC1c1ccccc1O (centres undefined) | -16% | 7% | 19% | 1% | 0% | -22%
Cc1cccc(CSc2ccc3nnc(CCNS(=O)(=O)c4ccccc4)n3n2)c1 | x | x | -12% | -5% | x | x
CCCS(=O)(=O)n1nc(-c2ccccc2)cc1N | x | 9.3µM* | -17% | -1% | 7% | -14%
Cc1ccc(NC(=O)/C(C#N)=C/c2ccccc2Cl)cc1C | x | x | -7% | -4% | x | x

Screens from PubChem.
